{"source": "PubChem BioAssay (EPA / NIEHS)", "note": "Activity calls are given as the source filed them. How the source made its calls: active means hit-call score of the fitted dose curve at least 0.9, where 1 is the maximum; inactive means score below 0.9."}
{"assay": "ATG_BRE_CIS: Attagene CIS-FACTORIAL HepG2 Assay for human Bone Morphogenetic Protein (BMP) Response Element (BRE) (AID 2282933)", "conditions": "HepG2 BMP response element reporter, Attagene transcription factor profiling; actives raise or lower the signal", "procedure": "ATG_CIS is a cell-based, multiplexed-readout assay that uses HepG2, a human liver cell line, with measurements taken at 24 hours after chemical dosing in a 24-well plate.ATG_BRE_CIS is one of 52 assay component(s) measured or calculated from the ATG_CIS assay. It is designed to make measurements of mRNA induction, a form of inducible reporter, as detected with fluorescence intensity signals by Reverse transcription polymerase chain reaction (RT-PCR) and Capillary electrophoresis technology.Data from the assay component ATG_BRE_CIS was analyzed into 1 assay endpoint. This assay endpoint, ATG_BRE_CIS, was analyzed with bidirectional fitting relative to DMSO as the negative control and baseline of activity. Using a type of inducible reporter, measures of mRNA for gain or loss-of-signal activity can be used to understand the reporter gene at the transcription factor-level as they relate to the gene SMAD1. Furthermore, this assay endpoint can be referred to as a primary readout, because this assay has produced multiple assay endpoints where this one serves a reporter gene function. To generalize the intended target to other relatable targets, this assay endpoint is annotated to the dna binding intended target family, where the subfamily is Smad protein.\nHuman liver HepG2 cells are transiently transfected with multiple reporter transcription units (MRTUs) in 6-well plates using FuGene 6 reagent (Roche; 3 ml FuGene/1 mg DNA). The MRTU constructs are regulated by a cis-regulating element (promoter). […] A major difference between the CIS and TRANS system is that in CIS activities of endogenous TFs are measured, whereas the TRANS assay evaluates changes in activities of exogenous, chimeric NR-Gal4 proteins. […] At the end of 24 hour incubation, total RNA was isolated using TriZol reagent (Invitrogen). The isolated RNA is then reverse-transcribed using oligo(dT) primer and Mo-MLV reverse transcriptase (Invitrogen) with DNAse I (Ambion) treatment for 30 min. The one-tenth of the produced cDNA was amplified by PCR using Taq DNA polymerase (Invitrogen) and two reporter sequence-specific primers. The PCR products were fluorescently labeled by primer extension with 6-arboxyfluorescein (6-FAM) 5'-labeled reporter sequence-specific primer (2 min at 95 C, 20 s at 68 C and 10 min at 72 C) and these products were digested with 5U of HpaI (New England Biolabs) for 2h at 37 C. The fragments were purified using Qiaquick PCR columns (Qiagen), analyzed on an ABI 3130xL genetic analyzer (Applied Biosystems) with peak positions identified by using a set of X-rhodamine (ROX)-labeled MapMarker1000 molecular weight standards (BioVentures). The raw capillary electrophoresis data was processed using Attagraph software (Attagene)."}
{"molecule": "O=S(=O)(F)C(F)(F)C(F)(F)C(F)(F)C(F)(F)C(F)(F)C(F)(F)C(F)(F)C(F)(F)F", "outcome": "inactive"}
{"molecule": "O=S1(=O)OCC2C(CO1)C1(Cl)C(Cl)=C(Cl)C2(Cl)C1(Cl)Cl", "note": "(stereo not given)", "outcome": "inactive"}
{"molecule": "COCCOCCO", "outcome": "inactive"}
{"molecule": "O=C(O)C=CC(F)(C(F)(F)F)C(F)(F)F", "outcome": "inactive"}
{"molecule": "NNC(N)=S", "outcome": "inactive"}
{"molecule": "O=P(OCC(Br)CBr)(OCC(Br)CBr)OCC(Br)CBr", "note": "(stereo not given)", "AC50": "20.6 µM (active)"}
{"molecule": "CCC1(c2ccccc2)C(=O)N=C(O)NC1=O", "note": "(stereo not given)", "outcome": "inactive"}
{"molecule": "O=[N+]([O-])c1cc(Cl)ccc1Cl", "outcome": "inactive"}
{"molecule": "CCOS(=O)(=O)OCC", "outcome": "inactive"}
{"molecule": "O=C(O)CF", "outcome": "inactive"}
{"molecule": "CNC(=O)Oc1ccc(N(C)C)c(C)c1", "outcome": "inactive"}
{"molecule": "N#C/C=C/c1ccccc1", "outcome": "inactive"}
{"molecule": "CC(C)CBr", "outcome": "inactive"}
{"molecule": "c1nc[nH]n1", "outcome": "inactive"}
{"molecule": "CCOP(=S)(Oc1ccc([N+](=O)[O-])cc1)c1ccccc1", "note": "(stereo not given)", "AC50": "62.6 µM (active)"}
{"molecule": "Cc1ccc(C(=O)Cl)cc1", "outcome": "inactive"}
{"molecule": "CCCCN(CCCC)N=O", "outcome": "inactive"}
{"molecule": "COC(=O)C(F)(F)C(F)(F)OC(F)(C(F)(F)F)C(F)(F)OC(F)=C(F)F", "note": "(stereo not given)", "outcome": "inactive"}
{"molecule": "[N-]=[N+]=[N-]", "outcome": "inactive"}
{"molecule": "CCOP(=S)(OCC)SCS(=O)(=O)CC", "outcome": "inactive"}
{"molecule": "CO/N=C(/C(=O)OC)c1ccccc1COc1ccccc1C", "AC50": "27.7 µM (active)"}
{"molecule": "O=P1(N(CCCl)CCCl)NCCCO1", "note": "(stereo not given)", "outcome": "inactive"}
{"molecule": "OCC(F)(F)OC(F)(F)C(F)(F)OC(F)(F)C(F)(F)OC(F)(F)F", "outcome": "inactive"}
{"molecule": "c1ccc(OP(Oc2ccccc2)Oc2ccccc2)cc1", "outcome": "inactive"}
{"molecule": "CC(Cc1ccc(OCC(=O)O)cc1)NCC(O)c1csc(C(F)(F)F)n1", "note": "(stereo not given)", "outcome": "inactive"}
{"molecule": "COC(N)=O", "outcome": "inactive"}
{"molecule": "CC(C)(C)c1ccc(O)cc1", "AC50": "58.1 µM (active)"}
{"molecule": "CC(O)C(F)(F)C(F)(F)F", "note": "(stereo not given)", "outcome": "inactive"}
{"molecule": "CN(C)C(=O)Cl", "outcome": "inactive"}
{"molecule": "Nc1ccc(Cl)cc1", "outcome": "inactive"}
{"molecule": "CC(Cl)(Cl)C(=O)O", "outcome": "inactive"}
{"molecule": "CCOC(=O)c1ccccc1N", "outcome": "inactive"}
{"molecule": "ClC(Cl)(Cl)c1ccccc1", "outcome": "inactive"}
{"molecule": "O=c1ssc(Cl)c1Cl", "outcome": "inactive"}
{"molecule": "CC(C)Nc1ccc(Nc2ccccc2)cc1", "outcome": "inactive"}
{"molecule": "Cc1ccc(N)cc1N", "outcome": "inactive"}
{"molecule": "Cc1cccc(N)c1", "outcome": "inactive"}
{"molecule": "CC(C)(C)c1ccccc1OP(=O)(Oc1ccccc1)Oc1ccccc1", "outcome": "inactive"}
{"molecule": "CCN(CC)C1CCCCC1", "outcome": "inactive"}
{"molecule": "ClC(Cl)c1ccccc1", "outcome": "inactive"}
